PLK1 PBD inh – qHTS for Inhibitors of PLK1-PDB (polo-like kinase 1 - polo-box domain): Primary Screen; Serine/threonine-protein kinase PLK1 (Homo sapiens), P53350; Plk1 PBD binding of FITC phosphopeptide, fluorescence polarization; Potency, µM, for the others: max response, negative = inhibition, usual class: inhibitors; actives 2.8% (n = 360,000); AID 720504, 2013; further: series mostly up to about 57 µM; nearly all actives have a fitted effect of over 65% in size
Sfp PPTase inh – qHTS Assay for Inhibitors of Bacillus subtilis Sfp phosphopantetheinyl transferase (PPTase); 4'-phosphopantetheinyl transferase ffp (Bacillus subtilis), Q9F4F7; Biochemical Sfp PPTase activity, qHTS; Potency, µM, for the others: largest response in the series, negative = inhibition, most hits filed as inhibitors; actives 3.5% (n = 310,000);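 further: the enzyme is Sfp with the accession as filed and its product quenches rhodamine fluorescence; 0% = enzyme reaction without inhibitor and -100% = no enzyme wells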
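Buffer: 50 mM Hepes-Na pH 7.6, 10 mM MgCl2, 0.01% Nonidet P-40, 0.01% BSA. Enzyme 15 nM, pre-exposed to compound 15 min; substrates then added and fluorescence change tracked over 30 min.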
Tau ThT inhib – qHTS for Inhibitors of Tau Fibril Formation, Thioflavin T Binding. recombinant tau K18 P301L, heparin-induced fibrillization, ThT fluorescence. Potency, µM (doses to about 57.4 µM), for the others: at the top dose activity, negative = inhibition, hits mostly inhibitors. actives 2.1% (n = 270,000). AID 1460, 2008; further: nearly all actives have a fitted effect of over 55% in size
Target sequence (P10636 561-689 P618L limits assumed): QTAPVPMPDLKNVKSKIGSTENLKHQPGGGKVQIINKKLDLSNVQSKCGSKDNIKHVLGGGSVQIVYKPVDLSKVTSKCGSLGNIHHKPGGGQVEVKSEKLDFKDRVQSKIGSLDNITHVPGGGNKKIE
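Recombinant human tau K18 fragment […] carrying P301L, 15 uM unlabeled plus 0.24 uM Alexa 594-labeled, was fibrillized with 20 uM heparin in 100 mM sodium acetate pH 7 for 6 hr at 37 C; 30 uM ThT fluorescence read after 1 hr.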
VDR inhibitor – Inhibitors of the vitamin D receptor (VDR): qHTS; Vitamin D3 receptor (Homo sapiens), P11473; VDR-SRC2-3 peptide fluorescence polarization, 2 h; Potency, µM, inactives show max response, negative = inhibition, hits mostly inhibitors; actives 0.93% (n = 400,000); AID 504847, 2011
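VDR–SRC2-3 interaction, FP format. Cmpds 23 nl via pintool, brief spin, 2 h ambient incubation.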
Tau fluor cs – Counterscreen qHTS for Inhibitors of Tau Fibril Formation, Fluorescence Polarization | tau K18 P301L Alexa594 fluorescence, heparin fibrillization | Potency, µM (top dose mostly 57.7 µM), without a hit: at the top dose activity change, negative = decrease | actives 0.93% (n = 280,000) | AID 1463, 2008; further: nearly all actives have a fitted effect of over 55% in size
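Human tau K18 P301L (15 uM unlabeled, 0.24 uM Alexa 594-labeled) in 100 mM sodium acetate pH 7 with 20 uM heparin, 6 hr at 37 C. ThT 30 uM added, 1 hr ambient; Alexa 594 FP and total fluorescence read at 555/632 nm.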
Tau fibril FP – qHTS for Inhibitors of Tau Fibril Formation, Fluorescence Polarization | Microtubule-associated protein tau (Homo sapiens), P10636 | K18 P301L tau heparin fibrillization, Alexa594 FP, 6 h | Potency, µM (titrated, usually from 57.7 µM), without a hit: at the top dose activity, negative = inhibition, usual class: inhibitors | actives 0.39% (n = 280,000) | AID 1468, 2008; further: nearly all actives have a fitted effect of over 55% in size
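Steps: dispense K18 P301L tau (15 uM plus 0.24 uM Alexa 594 tracer, final) in pH 7 sodium acetate; add compound; add heparin (20 uM final); incubate 6 hr, 37 C; add ThT (30 uM final); after 1 hr ambient, read FP.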
An asterisk follows results filed as active; ? = inconclusive; . = not tested or not shown; ! = a repeat was not active; [ ] = remark or other dose. Hits are enriched below; roughly 6% of the tested compounds scored in any of these assays. The call rests on the fitted dose curve; in most records, active means well fitted curve in the direction sought with a large enough effect; inconclusive means small, poorly fitted or top-dose-only effect, or another doubt; inactive means no such curve, though single readings can be large; an effect the other way counts as inactive or inconclusive. Unless noted, on the % scale 0 is the no-effect control and ±100 the full control effect; potency means the concentration at half of the fitted maximal effect.

SMILES | PLK1 PBD inh | Sfp PPTase inh | Tau ThT inhib | VDR inhibitor | Tau fluor cs | Tau fibril FP
CCCCN1C(=O)C2Cc3c([nH]c4ccccc34)CN2C1=S (stereo not given) | -12% | 56µM* | ? | -12% | ? | 8%
Nc1nnnn1/N=C/c1cc(Cl)cc(Cl)c1O | 12µM* | -9% | . | -19% | . | .
COc1ccccc1CNS(=O)(=O)c1cc(C)ccc1OC | -2% | 11% | 4% | -19% | 3% | 4%
O=C(CNC(=O)/C=C/c1ccco1)N=Nc1c(O)[nH]c2ccccc12 | ? | 20µM* | . | -2% | . | .
NC(=O)c1c(NC(=O)c2noc3c2CCCC3)sc2c1CCCC2 | . | . | 28µM* | 50µM* | -26% | ?
COc1ccc(N2C(=O)CC(NCc3cccs3)C2=O)cc1 (stereo not given) | -1% | 12% | 3% | -7% | 2% | 7%
COc1ccc(-n2nc(C(=O)c3cccs3)cc(-c3nc4ccccc4[nH]3)c2=N)cc1 | -8% | 26% | 4µM* | 7% | ? | -3%
COc1ccc(Cn2c3nc4ccccc4nc3c3c(=O)n(Cc4ccco4)cnc32)cc1 | . | 4.5µM* | ? | . | -18% | -17%
N[C@H](C(=O)O)c1cccc(O)c1 | . | 45µM*! | ? | 7% | -1% | ?
O=C(c1ccc(N2CCOCC2)cc1)N1CCCC(Nc2ccccc2)C1 (stereo not given) | 9.5µM* | 14% | . | ? | . | .
Cc1ccc(N(Cc2cc3ccc(C)cc3[nH]c2=O)C(=O)c2ccco2)c(C)c1 | ? | 50µM* | -12% | ? | 0% | -5%
O=C(NCc1ccc(F)cc1)c1cccc2c1C(=O)N(Cc1cccnc1)C2 | 27µM* | -3% | -3% | -4% | -14% | -6%
Cc1ccc(-n2ncc(C(=O)Nc3ccc4c(c3)OCCO4)c2C2CCN(C(=O)OC(C)(C)C)CC2)cc1C | . | . | -17% | 9% | ? | 8%
O=C(OCc1ccco1)c1ccc2c(c1)N(Cc1ccc([N+](=O)[O-])cc1)C(=O)c1ccccc1S2 | . | . | -13% | 6% | -20% | 3%
CCC(CC)C(=O)Oc1c(Sc2ccccc2[N+](=O)[O-])c(C)nn1C(C)(C)C | -4% | -16% | -10% | 9% | -12% | 0%
CC(=O)Nc1cccc(-c2csc(Nc3cc(C)ccn3)n2)c1 | -12% | -13% | ? | -2% | 18µM*[quencher] | 5%
O=C(Cn1c(=O)n(Cc2nc(-c3ccccc3)no2)c(=O)c2cc3c(cc21)OCO3)Nc1ccc(Cl)cc1 | . | . | 24% | 13% | -11% | 20µM*
CCN(Cc1ccccc1)S(=O)(=O)c1ccc(C(=O)Nc2nnc(C)o2)cc1 | -8% | 21% | . | 7% | . | .
O=C(C1CC(=O)N(c2ccc(F)cc2)C1)N1CCN(c2ccc(F)cc2)CC1 (stereo not given) | 0% | -7% | . | 26% | . | .
Cc1nc2cnc(N(C)C)nc2n(-c2ccccc2)c1=O | . | 17% | . | -1% | . | .
CCCNC(=O)C1(C)CCN(C(=O)c2cccnc2Oc2ccccc2)C1 (stereo not given) | -18% | . | . | . | . | .
Cc1ccc(CO/N=C/c2c(O)cc(C)oc2=O)cc1 | -7% | -8% | 13% | 7% | 15% | 9%
CC1=CC(C)(C(Cl)(Cl)Cl)C(C)=CC1=NO (stereo not given) | -19% | . | . | . | . | .
CNC(=S)N1CCC(NC(=O)C23CC4CC(CC(C4)C2)C3)CC1 | 8.4µM* | 12% | -9% | ? | -13% | -12%
C#CC(=O)CC1(CN(Cc2ccccc2)C(=O)OC(C)(C)C)CCCCC1 | 12µM* | . | . | ? | . | .

High-throughput results as filed in PubChem BioAssay.
